Compounds without any hit were thinned out: in the full panel of roughly 83,000, 20% have a hit.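 Plates (96-well) were seeded with cells, treated with compound at one concentration, and incubated for 48 hours before percent growth was determined.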 Calls of active or inactive are those of the source. Rule for the calls: active = growth percent below 10; inactive = the rest.
Experiments:
Test in all cases: NCI-60 one-dose screen, 48 h (100 = growth as untreated, 0 = no growth, -100 = all killed)
Settings in all cases: 10 µM unless noted
HCT-15 colon = tested on: HCT-15 colon
HT29 colon = tested on: HT29 colon
SNB-75 CNS = tested on: SNB-75 CNS
SNB-19 CNS = tested on: SNB-19 CNS
U251 CNS = tested on: U251 CNS
PC-3 prostate = tested on: PC-3 prostate
SK-MEL-5 melanoma = tested on: SK-MEL-5 melanoma
UACC-62 melanoma = tested on: UACC-62 melanoma
LOX IMVI melanoma = tested on: LOX IMVI melanoma
SK-MEL-28 melanoma = tested on: SK-MEL-28 melanoma
SK-MEL-2 melanoma = tested on: SK-MEL-2 melanoma
EKVX NSCLC = tested on: EKVX NSCLC
SN12C renal = tested on: SN12C renal
UO-31 renal = tested on: UO-31 renal
TK-10 renal = tested on: TK-10 renal
ACHN renal = tested on: ACHN renal
CAKI-1 renal = tested on: CAKI-1 renal
A498 renal = tested on: A498 renal
CCRF-CEM leukemia = tested on: CCRF-CEM leukemia
MOLT-4 leukemia = tested on: MOLT-4 leukemia

Measured: growth

CN1CCN(Cc2ccc(NC(=O)c3cncc(C#Cc4cnn5ccccc45)c3)cc2C(F)(F)F)CC1
inactive: SNB-75 CNS 13.6% | SK-MEL-5 melanoma 14.9% | UACC-62 melanoma 13.8% | SK-MEL-28 melanoma 25%
active: HCT-15 colon 0.133% | HT29 colon 4.53% | SNB-19 CNS 5.8% | U251 CNS 7.18% | PC-3 prostate -4.22% | LOX IMVI melanoma -39.6% | SK-MEL-2 melanoma -27% | EKVX NSCLC -3.23% | SN12C renal -1.07% | UO-31 renal -9.3% | TK-10 renal 7.73% | ACHN renal 2.54% | CAKI-1 renal -9.06% | A498 renal -11.7% | CCRF-CEM leukemia 6.17% | MOLT-4 leukemia 1.84%

COc1ccc2cc(-c3cnc4nonc4n3)ccc2c1
active: UACC-62 melanoma 2.86% | CCRF-CEM leukemia 8.1% | MOLT-4 leukemia 6.87%
inactive: HCT-15 colon 22.7% | HT29 colon 13.4% | SNB-75 CNS 15.8% | SNB-19 CNS 37.7% | U251 CNS 16.9% | PC-3 prostate 25.5% | SK-MEL-5 melanoma 31.8% | LOX IMVI melanoma 25.5% | SK-MEL-28 melanoma 86.3% | SK-MEL-2 melanoma 52.7% | EKVX NSCLC 16.1% | SN12C renal 38.7% | UO-31 renal 37.7% | TK-10 renal 54.5% | ACHN renal 50.8% | CAKI-1 renal 29.7% | A498 renal 60.8%

COc1ccc(NC(=O)c2sc3nc(C)c(C(O)c4ccccc4)cc3c2N)cc1 (centres undefined)
active: A498 renal -1.83% | CCRF-CEM leukemia 7.85%
inactive: HCT-15 colon 24.9% | HT29 colon 13.1% | SNB-75 CNS 20.3% | SNB-19 CNS 28.6% | U251 CNS 17.8% | PC-3 prostate 23.4% | SK-MEL-5 melanoma 23.2% | UACC-62 melanoma 26.2% | LOX IMVI melanoma 55.1% | SK-MEL-28 melanoma 57% | SK-MEL-2 melanoma 46.5% | EKVX NSCLC 40.4% | SN12C renal 36.1% | UO-31 renal 43.4% | TK-10 renal 52.6% | ACHN renal 45.2% | CAKI-1 renal 42.4% | MOLT-4 leukemia 12.5%

Cn1ncc2ccc(-c3nc(-c4ccccc4)[nH]c3-c3n[nH]c(=O)n3C3CC3)cc21
inactive: HCT-15 colon 100% | HT29 colon 87.1% | SNB-75 CNS 81.2% | SNB-19 CNS 95.9% | U251 CNS 100% | PC-3 prostate 77.9% | SK-MEL-5 melanoma 98.8% | UACC-62 melanoma 100% | LOX IMVI melanoma 97.2% | SK-MEL-28 melanoma 102% | SK-MEL-2 melanoma 101% | EKVX NSCLC 96% | SN12C renal 101% | UO-31 renal 93.1% | TK-10 renal 103% | ACHN renal 97% | CAKI-1 renal 94.8% | A498 renal 48.7% | CCRF-CEM leukemia 96.4% | MOLT-4 leukemia 93.5%

COc1cc(C(=O)/C=C/c2c(-c3cccs3)nc3ccccn23)cc(OC)c1OC
active: HCT-15 colon -7.46% | HT29 colon -25.8% | SNB-75 CNS -4.3% | U251 CNS 1.5% | PC-3 prostate 7.19% | SK-MEL-5 melanoma -24.1% | UACC-62 melanoma -33.1% | LOX IMVI melanoma -1.66% | SK-MEL-28 melanoma 8.11% | EKVX NSCLC 4.84% | SN12C renal 4.93% | TK-10 renal 0.55% | ACHN renal -23.4% | CAKI-1 renal -5.58% | A498 renal -21.8% | MOLT-4 leukemia -0.559%
inactive: SNB-19 CNS 14.2% | SK-MEL-2 melanoma 10.7% | UO-31 renal 10.7% | CCRF-CEM leukemia 12.3%

N#Cc1c(-c2ccccc2)cc(-c2ccccc2)n(CCCC(=O)NO)c1=O
inactive: HCT-15 colon 19.1% | HT29 colon 20.9% | SNB-19 CNS 43.5% | U251 CNS 26.8% | PC-3 prostate 35.5% | SK-MEL-28 melanoma 33.4% | SK-MEL-2 melanoma 34.1% | EKVX NSCLC 27.1% | SN12C renal 25.8% | TK-10 renal 34.3% | CCRF-CEM leukemia 10.9% | MOLT-4 leukemia 14.1%
active: SNB-75 CNS -23.6% | SK-MEL-5 melanoma -13.6% | UACC-62 melanoma 9.37% | LOX IMVI melanoma 8.85% | UO-31 renal -24.8% | ACHN renal 8.48% | A498 renal -6.11%

C#CC#CC#CC#CC#CC#CC#CC#CCC1OCC(COC(=O)O[C@@H](C(=O)O[C@H]2C[C@@]3(O)[C@@H](OC(=O)c4ccccc4)[C@@H]4[C@]5(OC(C)=O)CO[C@@H]5C[C@H](O)[C@@]4(C)C(=O)[C@H](OC(C)=O)C(=C2C)C3(C)C)[C@@H](NC(=O)c2ccccc2)c2ccccc2)O1 (some centres undefined)
active: HT29 colon 5.02% | SNB-75 CNS -25.2% | A498 renal -8.03%
inactive: HCT-15 colon 66.8% | SNB-19 CNS 18.9% | U251 CNS 17.9% | PC-3 prostate 19.4% | SK-MEL-5 melanoma 23.4% | UACC-62 melanoma 22.3% | LOX IMVI melanoma 26.9% | SK-MEL-28 melanoma 59.2% | SK-MEL-2 melanoma 30.9% | EKVX NSCLC 45.5% | SN12C renal 21.4% | UO-31 renal 81.7% | TK-10 renal 48% | ACHN renal 45.4% | CCRF-CEM leukemia 12.1% | MOLT-4 leukemia 20.7%

C=C1C(=O)O[C@H]2[C@H]1CC/C(COC(=O)/C=C\C(=O)NCc1ccc(Cn3c(=O)sn(-c4ccccc4)c3=O)cc1)=C\CC[C@@]1(C)O[C@@H]21
active: CCRF-CEM leukemia 1.9%
inactive: HCT-15 colon 42.4% | HT29 colon 50.8% | SNB-75 CNS 98% | SNB-19 CNS 107% | U251 CNS 84.3% | PC-3 prostate 83.5% | SK-MEL-5 melanoma 106% | UACC-62 melanoma 85% | LOX IMVI melanoma 76% | SK-MEL-28 melanoma 94.4% | SK-MEL-2 melanoma 89.8% | EKVX NSCLC 98.9% | SN12C renal 83.1% | UO-31 renal 59.4% | TK-10 renal 67.1% | ACHN renal 42.1% | CAKI-1 renal 65.1% | A498 renal 91.2% | MOLT-4 leukemia 25.3%

O=C1Nc2ccc(F)cc2/C1=N/c1nnc(Sc2ccccc2)s1
inactive: HCT-15 colon 98.3% | HT29 colon 105% | SNB-75 CNS 80.2% | SNB-19 CNS 105% | U251 CNS 91.4% | PC-3 prostate 91.7% | SK-MEL-5 melanoma 86.7% | UACC-62 melanoma 88.8% | LOX IMVI melanoma 90.9% | SK-MEL-28 melanoma 116% | SK-MEL-2 melanoma 102% | EKVX NSCLC 101% | SN12C renal 95.4% | UO-31 renal 80.2% | TK-10 renal 111% | ACHN renal 82.2% | CAKI-1 renal 75.1% | A498 renal 79% | CCRF-CEM leukemia 47.7% | MOLT-4 leukemia 77.2%

CCCCn1sc(=O)n(Cc2ccc(CNC(=O)OCc3ccc4c(Cl)cc(Cl)c(O)c4n3)cc2)c1=O
inactive: HCT-15 colon 19% | HT29 colon 101% | SNB-75 CNS 81.1% | SNB-19 CNS 52.5% | U251 CNS 41.1% | PC-3 prostate 58.5% | SK-MEL-5 melanoma 59.5% | UACC-62 melanoma 47.9% | LOX IMVI melanoma 46% | SK-MEL-28 melanoma 69.2% | SK-MEL-2 melanoma 85.6% | EKVX NSCLC 86.7% | SN12C renal 57.6% | UO-31 renal 18.3% | TK-10 renal 78% | ACHN renal 30.8% | A498 renal 91% | CCRF-CEM leukemia 32% | MOLT-4 leukemia 33.5%

COc1ccc(-c2cn(-c3ccc(Cl)cc3)c(SCC(=O)c3ccc([N+](=O)[O-])cc3)n2)cc1
inactive: HCT-15 colon 92.7% | HT29 colon 89.6% | SNB-75 CNS 39% | SNB-19 CNS 52.3% | U251 CNS 60.6% | PC-3 prostate 73.7% | SK-MEL-5 melanoma 88.2% | UACC-62 melanoma 68.7% | LOX IMVI melanoma 89.1% | SK-MEL-28 melanoma 95.8% | SK-MEL-2 melanoma 73.6% | EKVX NSCLC 95% | SN12C renal 78.3% | UO-31 renal 82.5% | ACHN renal 81.5% | A498 renal 85.2% | CCRF-CEM leukemia 93.8% | MOLT-4 leukemia 83.5%

O=C(NCc1ccc2c(c1)OCO2)NCC1CCCC(CNC(=O)NCc2ccc3c(c2)OCO3)C1 (centres undefined)
inactive: HCT-15 colon 99.2% | HT29 colon 110% | SNB-75 CNS 97.3% | SNB-19 CNS 87.7% | U251 CNS 103% | PC-3 prostate 102% | SK-MEL-5 melanoma 102% | UACC-62 melanoma 95.8% | LOX IMVI melanoma 97.9% | SK-MEL-28 melanoma 114% | SK-MEL-2 melanoma 109% | EKVX NSCLC 106% | SN12C renal 102% | UO-31 renal 95.7% | ACHN renal 105% | CAKI-1 renal 89.6% | A498 renal 95.3% | CCRF-CEM leukemia 85.1% | MOLT-4 leukemia 92.9%

Cc1nn(-c2ccccc2)c(/N=C/N(C)C)c1/C=C/C(=O)c1ccc(Cl)cc1
inactive: HCT-15 colon 62.7% | HT29 colon 95.4% | SNB-75 CNS 91.6% | SNB-19 CNS 100% | U251 CNS 95.1% | PC-3 prostate 85.9% | SK-MEL-5 melanoma 89.3% | UACC-62 melanoma 88.3% | LOX IMVI melanoma 49% | SK-MEL-28 melanoma 89.6% | SK-MEL-2 melanoma 99.4% | EKVX NSCLC 77.4% | SN12C renal 82.5% | UO-31 renal 78.1% | TK-10 renal 104% | ACHN renal 102% | A498 renal 92.6% | CCRF-CEM leukemia 66.6% | MOLT-4 leukemia 60.9%

N=C(N)c1ccc(-c2ccc(-c3ccc(Cl)cc3Cl)s2)cc1F
inactive: SNB-75 CNS 20.7% | SK-MEL-5 melanoma 50.8% | SK-MEL-28 melanoma 83.7% | SK-MEL-2 melanoma 55.8% | EKVX NSCLC 32.4% | TK-10 renal 91.5% | A498 renal 83.7%
active: HCT-15 colon -75.7% | HT29 colon -29.4% | SNB-19 CNS -34.3% | U251 CNS -52.1% | PC-3 prostate -14.1% | UACC-62 melanoma -54% | LOX IMVI melanoma -89.9% | SN12C renal -27.9% | UO-31 renal -90.5% | ACHN renal -100% | CCRF-CEM leukemia -26.1% | MOLT-4 leukemia -47.2%

Cc1cccc(-n2c(C)nc3ccc(N4CCCNC4=O)cc3c2=O)c1
inactive: HCT-15 colon 113% | HT29 colon 106% | SNB-75 CNS 103% | SNB-19 CNS 98.2% | U251 CNS 93.4% | PC-3 prostate 100% | SK-MEL-5 melanoma 102% | UACC-62 melanoma 97.3% | LOX IMVI melanoma 97.7% | SK-MEL-2 melanoma 106% | EKVX NSCLC 99.5% | SN12C renal 98% | UO-31 renal 88.7% | TK-10 renal 104% | ACHN renal 111% | CAKI-1 renal 99.8% | A498 renal 90.1% | CCRF-CEM leukemia 106% | MOLT-4 leukemia 110%

Fc1ccc2c(c1)c(-c1nc(-c3c[nH]c4ncccc34)cs1)cn2CCCN1CCOCC1
inactive: HCT-15 colon 24.5% | HT29 colon 12.9% | SNB-75 CNS 41.2% | SNB-19 CNS 62.7% | U251 CNS 30.4% | PC-3 prostate 31.9% | SK-MEL-5 melanoma 43.7% | UACC-62 melanoma 69.5% | LOX IMVI melanoma 33.1% | SK-MEL-28 melanoma 75.4% | SK-MEL-2 melanoma 60.5% | EKVX NSCLC 55.9% | SN12C renal 73.9% | UO-31 renal 31.5% | ACHN renal 42.2% | A498 renal 51% | CCRF-CEM leukemia 21.8% | MOLT-4 leukemia 24.8%

Reference: PubChem BioAssay (NCI)
